Rows were chosen to be rich in hits. Some 1.4% of all compounds tested hit in one or more screens of this group.
CFTR F508del cor – CFTR F508del correction in bronchial cells. activity (quench increase), % at 7.58 µM. CFBE cells, YFP halide quenching; stimulated with forskolin plus potentiator P3; % fluorescence drop versus neutral controls. hit rate 0.36% among 350,000. AID 720511;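 active = mean added fluorescence quench of at least 8% versus neutral control, with both replicates also reaching 8%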;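 also: cells transiently co-express mutant CFTR-F508del with the halide-sensitive YFP; corrector assay measuring rescue of mutant channel to the surface after 24 h compound exposure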
Statin myotox sup – suppression of simvastatin myotoxicity; rescue of ATP level, % at 7.49 µM; AID 602340; hit rate 0.78% among 330,000; C2C12 myotubes + simvastatin, ATP luminescence, 48 h; scaled: DMSO 0, geranylgeraniol control 100;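 active = mean ATP rescue above about 67%, or every replicate alone reaching that limit, limit read from the data, passing the limit was not always enough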;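 also: myotubes were challenged with 10 µM simvastatin during compound exposure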
PglD inh – PglD (C. jejuni) enzyme inhibition. purified PglD enzyme, DTNB colorimetric CoA detection. inhibition, % at 12.5 µM. hit rate 0.098% among 360,000; in the data active = inhibition above about 16%, passing the limit was not always enough
ARNT TACC3 PPI – disruptors of human ARNT/TACC3 interaction. inhibition, % at 9.99 µM. Q9Y6A5. hit rate 0.66% among 390,000. AlphaScreen His-ARNT PAS-B/GST-TACC3 binding, luminescence; TACC3 fragment carries E629A point mutation;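 active = mean inhibition of replicates at least 50% and at least half of replicates each reaching 50%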;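 also: 0% = complete ARNT plus TACC3 wells and 100% = ARNT alone without TACC3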
Numbers without * were called inactive; / = no result given; + = active, no number.

SMILES | CFTR F508del cor | Statin myotox sup | PglD inh | ARNT TACC3 PPI
O=C(Nc1ccc(-c2nc3ncccc3o2)cc1)c1ccc([N+](=O)[O-])o1 | 1.8 | 226.5* | -2.4 | /
CC1CN(S(=O)(=O)c2ccc(C(=O)Nc3nnc(-c4ccco4)o3)cc2)CC(C)O1 (configuration not stated) | / | / | / | 33.4
CC(=O)N(C)C[C@@H]1[C@H](c2ccc(-c3ccccc3F)cc2)[C@H](CO)N1C(C)=O | -1.0 | / | / | /
O=C(N/N=C/c1cccs1)c1cc(C2CC2)nc2ccccc12 | 12.3* | / | / | 13.7
O=C(Nc1ccc(F)cc1F)NC1CC(=O)N(Cc2ccccc2)C1 (configuration not stated) | / | 85.9* | 6.5 | 3.6
C[C@H]1CN([C@@H](C)CO)C(=O)c2cc(N(C)C)ccc2O[C@@H]1CN(C)Cc1ccc(C(=O)Nc2ccccc2N)cc1 | -1.8 | 81.1* | -1.8 | 2.9
Cc1ccc(S(=O)(=O)Nc2ccc3c(c2)C(=O)N([C@@H](C)CO)C[C@H](C)[C@H](CN(C)S(=O)(=O)c2ccccc2)OCCCC[C@@H](C)O3)cc1 | 0.7 | / | 1.8 | 0.2
Cc1ccc(C(=O)NCC(=O)OCC(=O)NC(C)c2ccccc2)s1 (configuration not stated) | 14.7* | / | / | -2.4
COc1ccccc1C#Cc1cnc2c(c1)C(=O)N([C@H](C)CO)C[C@H](C)[C@@H](CN(C)C(C)=O)O2 | -1.2 | -6.5 | 1.9 | 2.2
O=S(=O)(c1ccc(F)cc1)N1CC[C@@H]2[C@H](CO)Nc3ccc(-c4ccc(F)cc4)cc3[C@@H]21 | 1.6 | 13.4 | 2.7 | -4.2
CNC[C@H]1OCCCC[C@H](C)Oc2ccc(NC(=O)CCC(F)(F)F)cc2C(=O)N([C@@H](C)CO)C[C@@H]1C | -2.9 | -31.4 | / | /
Cc1cccn2c(=O)c(C=O)c(N3CCCCCC3)nc12 | / | 101.3* | -3.5 | -13.4
CCOC(=O)N1CCC(NC(=O)c2cc(C)c3c(C)nn(-c4ccccc4)c3n2)CC1 | / | 117.5* | 7.1 | -1.8
COc1ccc(S(=O)(=O)N(C)C[C@H]2OCCCC[C@H](C)Oc3ccc(NS(C)(=O)=O)cc3C(=O)N([C@H](C)CO)C[C@@H]2C)cc1 | -0.3 | / | -1.0 | -8.4
C[C@@H]1CN([C@@H](C)CO)C(=O)c2cccc(NC(=O)c3nc4ccccc4s3)c2O[C@H]1CN(C)Cc1ccc(C(=O)Nc2ccccc2N)cc1 | 4.3 | 100.6* | 12.3 | 28.8
Oc1ccc(CNc2ccccc2)c2cccnc12 | / | / | 2.8 | 48.2*
CCCNC(=O)N1CC2(CCN(C(=O)CN(C)C)CC2)c2c(n(C)c3cc(OC)ccc23)[C@H]1CO | -2.5 | / | / | /
CC(C)(C)OC(=O)N1CCNc2ccccc2C1 | / | 95.6* | -0.4 | -0.8
O=C1c2ccccc2C(=O)N1CCC1=CCCCC1 | / | 122.2* | -3.3 | -7.5
Nc1nc(-c2cccnc2)nn1C(=O)CCc1ccccc1 | / | -8.1 | / | 0.2
C(CCN1CCOCC1)CN1CCOCC1 | -0.4 | -9.3 | -4.9 | /
COc1cccc(S(=O)(=O)N(C)C[C@@H]2Oc3ncc(C#CCN(C)C)cc3C(=O)N([C@@H](C)CO)C[C@@H]2C)c1 | -1.6 | -8.0 | -0.2 | 2.7
Cc1noc(C)c1S(=O)(=O)Nc1ccc2c(c1)C(=O)N([C@H](C)CO)C[C@H](C)[C@H](CN(C)S(=O)(=O)c1ccc(F)cc1)O2 | -1.2 | -6.2 | / | /
COc1ccc(CSc2nncn2N)cc1Br | / | -3.4 | 16.4 | +
O=c1c(CO)cc(CO)cc(CO)c1O | 0.8 | / | / | 74.3*
SMILES | CFTR F508del cor | Statin myotox sup | PglD inh | ARNT TACC3 PPI
COc1cc(C(=O)Nc2ccc3c(c2)Cc2ccccc2-3)cc(OC)c1OC | 6.3 | / | / | -4.9
CN(C)C(=O)C[C@@H]1C[C@H]2c3cc(NC(=O)CC4CC4)ccc3O[C@H]2[C@@H](CO)O1 | 3.2 | -2.8 | 2.7 | -5.9
COc1ccccc1S(=O)(=O)N1CC[C@@H]2[C@@H](CO)N(C)c3ccc(-c4ccc(F)cc4)cc3[C@@H]21 | 12.4* | -3.1 | -0.5 | 0.1
O=C(Nc1ccc(F)cc1)N[C@H]1CC[C@@H](CCNC(=O)c2ccccc2F)O[C@@H]1CO | 1.6 | / | / | /
COc1ccc(NC(=O)Nc2ccc3c(c2)C(=O)N([C@H](C)CO)C[C@H](C)[C@@H](CN(C)Cc2ccc(C(F)(F)F)cc2)OCCCC[C@H](C)O3)cc1 | -1.6 | 5.8 | 3.0 | 0.6
COc1ccc(OC)c2[nH]c(=O)c(CCNS(=O)(=O)c3ccc(Cl)cc3)cc12 | / | 8.4 | -3.0 | 47.9*
COc1ccc(C2C(Oc3ccccc3)C(=O)N2c2ccc(C)c(C)c2)cc1OC (configuration not stated) | / | 56.3 | -2.6 | 2.0
COCC(=O)N[C@@H]1CC[C@H](CC(=O)NCc2ccc(Cl)cc2)O[C@@H]1CO | 3.0 | -0.3 | -2.9 | 6.3
COc1ccc(NC(=O)N(C)C[C@@H]2Oc3cc(-c4ccncc4)ccc3S(=O)(=O)N([C@H](C)CO)C[C@@H]2C)cc1 | 2.1 | 25.9 | -4.0 | -4.2

From PubChem BioAssay
